In the library only some 13% were active in any assay of this set; here they are far more common.
HCV inhibitor = qHTS Assay for Inhibitors of Hepatitis C Virus (HCV). Huh7.5.1 HCVcc-Cre infection, luciferase reporter, 44 h. Potency, µM (series often up to 41.8 µM), inactives show at the top dose activity change, negative = inhibition, hits mostly inhibitors. hit rate 3.4% among 340,000. AID 651820, 2012; active = well fitted inhibition curve with a large enough effect; inconclusive = small, poorly fitted or top-dose-only effect, or another doubt; inactive = no such curve, though single readings can be large or run the other way; note: potency is the fitted concentration of half-maximal effect; % is set by controls: 0 for no effect and ±100 for the full control effect
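Cells seeded at 1,000/well and cultured 4 h, then compounds added followed by HCVcc-Cre virus (~0.5 moi). After 44 h further culture, luciferase substrate was added, plates held 15 min at room temperature, and luminescence read for 15 sec.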
Shiga inhibitor = A qHTS for Small Molecule Inhibitors of Shiga Toxin | hit rate 9.2% among 290,000 | AID 2315, 2010 | inhibition, % at 38.7 µM | Vero cells, Shiga toxin protein synthesis inhibition reporter; in the data active = inhibition mostly above about 28%, no sharp cut-off; inactive = mostly below about 43%; note: 0% is about no effect
MARV entry inh = qHTS for inhibitors of binding or entry into cells for Marburg Virus | Marburg virus pseudotyped entry inhibition, cell reporter | hit rate 1.8% among 300,000 | AID 540276, 2011 | Potency, µM (titrated, usually from 37.8 µM), inactives show top-dose activity change, negative = inhibition, usual class: inhibitors; calls by dose curve; tested in HEK293 cells; note: potency is the fitted concentration of half-maximal effect; % is set by controls: 0 for no effect and ±100 for the full control effect
FMDV inh = High Throughput Screening for Foot and Mouth Disease Virus Antivirals; FMDV antiviral cell-based qHTS; Potency, µM (doses to about 57.9 µM), without a hit: at the highest dose activity change, negative = inhibition, hits mostly inhibitors; hit rate 1.2% among 410,000; calls by dose curve; tested in HEK293T cells; note: read-out not given here; potency is the fitted concentration of half-maximal effect; % is set by controls: 0 for no effect and ±100 for the full control effect; nearly all actives have a fitted effect of over 45% in size
Lassa entry inh = qHTS for Inhibitors of binding or entry into cells for Lassa Virus; Potency, µM (top dose mostly 37.9 µM), inactives show at the highest dose activity change, negative = inhibition, hits mostly inhibitors; Lassa virus pseudotype entry inhibition, cell reporter; hit rate 1.2% among 300,000; calls by dose curve; tested in HEK293 cells; note: potency is the fitted concentration of half-maximal effect; % is set by controls: 0 for no effect and ±100 for the full control effect; nearly all actives have a fitted effect of over 50% in size
Cycloheximide cs = Cycloheximide Counterscreen for Small Molecule Inhibitors of Shiga Toxin | cell reporter, cycloheximide protein synthesis inhibition counterscreen | max response, % | hit rate 12% among 300,000 | AID 2314, 2010; in the data active = max response mostly above about 13%, no sharp cut-off; inactive = mostly below about 14%; note: read at 38.3 µM for the half of the compounds with a filed dose; 0% is about no effect
* hit, by the source's call; [ ] = another dose, or the depositor's remark.

Results for CC(C)c1ccc(S(=O)(=O)c2nnn3c2nc(NC2CCCC2)c2sccc23)cc1 ?
FMDV inh: 0.5%; Lassa entry inh: 1.5%[46.1 µM]

How did COc1ccc(Cl)cc1NC(=O)Nc1ccccc1C(N)=O do in these assays?
HCV inhibitor: -16.0%; Shiga inhibitor: -8.6; FMDV inh: 1.2%; Cycloheximide cs: 7.6

What do the screens show for `CCOC(=O)N/N=C(C)/C=C/c1ccco1`?
HCV inhibitor: 1.9%; Shiga inhibitor: 31.4; MARV entry inh: inconclusive; FMDV inh: 11.0%; Lassa entry inh: inconclusive; Cycloheximide cs: 20.6*

Results for CC1CCCCN1C(=S)NCCc1ccccc1 (configuration not stated) ?
HCV inhibitor: 13.4%; Shiga inhibitor: 90.6*; MARV entry inh: inconclusive; FMDV inh: 46.7%; Lassa entry inh: 20.6%; Cycloheximide cs: 37.6*

What do the screens show for `CCn1cc(Br)c(C(=O)Nc2ccc(Cl)c(Cl)c2)n1`?
HCV inhibitor: inconclusive; Shiga inhibitor: 35.4*; MARV entry inh: 16.9%; FMDV inh: 28.9%; Lassa entry inh: inconclusive; Cycloheximide cs: 20.9*

How did COc1ccccc1-n1cnnc1SCC(=O)N1CC(=O)Nc2ccccc21 do in these assays?
HCV inhibitor: 8.0%; Shiga inhibitor: -10.1; MARV entry inh: 4.5%; FMDV inh: -6.9%; Lassa entry inh: 5.1%; Cycloheximide cs: 7.8

What do the screens show for `CN(CC(=O)Nc1ccc2c(c1)OCCO2)S(=O)(=O)c1ccc(F)cc1`?
HCV inhibitor: -4.4%; Shiga inhibitor: 117.3*; MARV entry inh: inconclusive; FMDV inh: 0.0%; Lassa entry inh: inconclusive; Cycloheximide cs: 26.6*

What do the screens show for `Cc1ccc(C(=O)Nc2ccc3c(c2)CCC3)cc1`?
HCV inhibitor: -25.9%; Shiga inhibitor: 5.5; MARV entry inh: inconclusive; FMDV inh: -20.4%; Lassa entry inh: 16.4µM*; Cycloheximide cs: 23.5

How did O=C(NCc1ccccc1)c1ccc(OCC2CCCO2)cc1 (configuration not stated) do in these assays?
HCV inhibitor: 17.4%; Shiga inhibitor: 33.3; MARV entry inh: 0.0%; FMDV inh: 66.1%; Lassa entry inh: 17.4%; Cycloheximide cs: 20.9

Results for COc1ccc(C(=O)COC(=O)c2ccccn2)cc1OC ?
HCV inhibitor: 12.2%; FMDV inh: 1.2%

How did S=C(NCCCCc1ccccc1)NCc1ccccc1 do in these assays?
HCV inhibitor: inconclusive; Shiga inhibitor: -1.9; FMDV inh: 49.5%; Cycloheximide cs: -2.7

Results for COc1ccc(NC(=O)c2ccc(C)cc2)cc1 ?
HCV inhibitor: -11.0%; FMDV inh: 21.2%; Cycloheximide cs: 37.7*

Results for CN(Cc1ccc(N(C)C)cc1)C(=O)c1cc2ccccc2o1 ?
HCV inhibitor: -11.6%; Shiga inhibitor: 68.1*; MARV entry inh: -12.3%[46.1 µM]; FMDV inh: 40.8%; Lassa entry inh: inconclusive; Cycloheximide cs: 28.0*

How did COC(=O)c1ccccc1NC(=O)Cc1nc(-c2ccccc2)sc1-c1ccc(C)cc1 do in these assays?
HCV inhibitor: 8.8%; Shiga inhibitor: 35.1*; MARV entry inh: -14.4%; FMDV inh: 4.4%; Lassa entry inh: -0.3%; Cycloheximide cs: 32.7*

What do the screens show for `CCn1c(SCC(=O)NC2CC2)nnc1C(C)Oc1ccccc1` (configuration not stated)?
HCV inhibitor: 18.3%; Shiga inhibitor: 0.7; MARV entry inh: 15.1%; FMDV inh: -5.4%; Lassa entry inh: 20.5%; Cycloheximide cs: 2.8

Results for CCc1cccc(NC(=O)COC(=O)c2cc([N+](=O)[O-])ccc2N2CCOCC2)c1 ?
HCV inhibitor: 10µM*; MARV entry inh: inconclusive; FMDV inh: inconclusive; Lassa entry inh: inconclusive

Results for O=C1CC(c2ccccc2)CC(O)=C1C=Nc1ccc(O)cc1 (configuration not stated) ?
HCV inhibitor: -7.9%; Shiga inhibitor: 61.7; MARV entry inh: inconclusive; FMDV inh: -7.9%; Lassa entry inh: inconclusive; Cycloheximide cs: 17.6*

What do the screens show for `COc1ccc(CNC(=O)C2CCCN(c3nc4ccccc4o3)C2)c(OC)c1` (configuration not stated)?
HCV inhibitor: -17.6%; Shiga inhibitor: -12.8; MARV entry inh: inconclusive; FMDV inh: 17.2%; Lassa entry inh: -24.4%; Cycloheximide cs: 1.7

Results for O=C1c2ccccc2C(=O)N1CCc1csc(-c2ccc(F)cc2)n1 ?
HCV inhibitor: 11.6%; Shiga inhibitor: 10.1; MARV entry inh: 6.8%; FMDV inh: inconclusive; Lassa entry inh: -9.8%; Cycloheximide cs: 8.4

How did CCOc1ccc(NC(=O)CN(C)C(=O)C2(c3ccccc3)CC2)cc1OCC do in these assays?
HCV inhibitor: -9.0%; MARV entry inh: inconclusive; FMDV inh: -7.3%; Lassa entry inh: -15.5%[46.1 µM]

What do the screens show for `Cc1ccc(CNC(=O)C2CCN(S(=O)(=O)c3ccc4c(c3)CCCN4C(=O)C3CCC3)CC2)cc1`?
FMDV inh: inconclusive; Lassa entry inh: -29.7%[46.1 µM]

How did COc1ccc(NC(=O)CSc2nc(SC)ns2)cc1 do in these assays?
HCV inhibitor: -14.9%; Shiga inhibitor: 89.0*; MARV entry inh: inconclusive; FMDV inh: 28.9%; Lassa entry inh: -3.8%[46.1 µM]; Cycloheximide cs: 18.9*

Results for CC1CCCCN1Cc1c(O)ccc2c(=O)c(-c3ccc(Cl)cc3)coc12 (configuration not stated) ?
HCV inhibitor: inconclusive; Shiga inhibitor: 48.7; MARV entry inh: inconclusive; FMDV inh: 19.0%; Lassa entry inh: 1.8%[46.1 µM]; Cycloheximide cs: 29.7*

Results for S=C(Nc1ccccc1)N1CCCCC1 ?
HCV inhibitor: -8.7%; Shiga inhibitor: 17.6; MARV entry inh: 6.4%; FMDV inh: 25.4%; Lassa entry inh: 19.4%; Cycloheximide cs: 6.2

Results for FC(F)(F)c1cccc(-c2nc3nc(Cl)c(Cl)nc3[nH]2)c1 ?
HCV inhibitor: 11.2µM*; Shiga inhibitor: 102.2*; FMDV inh: -23.0%; Cycloheximide cs: 50.3*

How did S=C(Nc1ccc(Br)cc1)N1CCN(C2CCCCC2)CC1 do in these assays?
HCV inhibitor: -3.7%; Shiga inhibitor: -5.8; MARV entry inh: 1.7%; FMDV inh: 63.3%; Lassa entry inh: inconclusive; Cycloheximide cs: -1.0

How did COc1ccc2c(c1)nc(SCC(=O)C(C)(C)C)n2C do in these assays?
HCV inhibitor: 16.7%; Shiga inhibitor: 8.1; MARV entry inh: 9.8%; Lassa entry inh: -10.0%; Cycloheximide cs: 10.4

Results for CCCCOc1ccc(N(CC(=O)NCc2ccccc2)C(=O)c2csnn2)cc1 ?
HCV inhibitor: inconclusive; Shiga inhibitor: 29.6*; MARV entry inh: 10.4%[46.1 µM]; FMDV inh: 40.5%; Lassa entry inh: -13.9%; Cycloheximide cs: 26.9
